TbREL1 inh: TbREL1 RNA ligase inhibitors, primary screen, biochemical, FRET fluorescence. RNA-editing ligase 1, mitochondrial (Trypanosoma brucei brucei), P86926. TbREL1 RNA ligation. inhibition, % at 9.66 µM. 89,000 tested, 0.49% active;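 active = inhibition above the mean inhibition across all screened compounds plus 3 SD, cut at about 11% in these data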;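 note: 0% = plate median of test wells and 100% = NSC42067 control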
Target sequence (P86926 whole entry, looked up): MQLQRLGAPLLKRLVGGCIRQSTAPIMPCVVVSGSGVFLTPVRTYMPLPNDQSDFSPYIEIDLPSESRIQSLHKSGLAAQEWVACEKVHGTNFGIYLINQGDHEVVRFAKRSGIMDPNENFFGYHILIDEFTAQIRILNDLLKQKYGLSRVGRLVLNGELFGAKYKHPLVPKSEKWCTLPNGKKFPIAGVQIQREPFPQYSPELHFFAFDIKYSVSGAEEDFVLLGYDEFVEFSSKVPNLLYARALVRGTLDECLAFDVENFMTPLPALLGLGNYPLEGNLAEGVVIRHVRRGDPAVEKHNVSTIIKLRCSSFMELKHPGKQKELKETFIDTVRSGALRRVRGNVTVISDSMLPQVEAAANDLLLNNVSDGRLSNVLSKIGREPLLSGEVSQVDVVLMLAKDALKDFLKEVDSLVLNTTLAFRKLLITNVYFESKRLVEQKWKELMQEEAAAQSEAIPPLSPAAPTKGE
TbREL1 conf: TbREL1 RNA ligase inhibitors, confirmation, biochemical, FRET fluorescence, triplicate | shares compounds with TbREL1 inh | TbREL1 RNA ligation | inhibition, % at 9.66 µM | 390 tested, 37% active | AID 1117282, 2014;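 active = mean inhibition across replicates above a set limit taken from the earlier primary screen, cut at about 11% in these data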;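 note: 0% = REL1 with substrate and DMSO and 100% = REL1 plus control inhibitor NSC42067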
* = called active by the depositor. Many of the other results were omitted from the sample, so hits are more common in it than they were.

SMILES | TbREL1 inh | others
CC(=O)N1CCc2cc(S(=O)(=O)NC3CCN(C(=O)OCc4ccccc4)CC3)ccc21 | -1
COc1ccc2ccccc2c1C=Nn1c(-c2n[nH]c3c2CCC3)n[nH]c1=S | -5
COCCCNC(=O)CN1C(=O)C2CCCCN2C(=O)c2ccccc21 (stereo not given) | 3
Nn1c(SCC(=O)Nc2cccc3ccccc23)nnc1-c1n[nH]c2c1CCC2 | 0
O=C(NN=Cc1ccc(O)cc1)c1cc(-c2ccc(Cl)cc2)n[nH]1 | 1
CCOc1cc(NC(=O)CCl)c(OCC)cc1NC(=O)CCl | 12* | TbREL1 conf=6
COc1ccc(CN(CCN2CCOCC2)C(=O)c2cc(Cl)ccc2F)cc1OC | -1
CC(C)(C)NC(=O)C(c1cccnc1)N(C(=O)c1cnc[nH]1)c1ccc(C(C)(C)C)cc1 (stereo not given) | 11
CC(Cl)C(=O)N1CCC(C(=O)NC2CCCc3ccccc32)CC1 (stereo not given) | 0
COc1cc(Br)cc2cc(C(=O)N3CCN(c4ccccn4)CC3)c(=O)oc12 | 1
Brc1ccc2nc(C3CCCCC3)c(CC3CCCCC3)n2c1 | 11* | TbREL1 conf=9
C[C@@H]1CN([C@@H](C)COC(=O)C(C)(C)C)C(=O)c2cc(NC(=O)Nc3ccccc3)ccc2O[C@@H](C)CCCCO[C@H]1CN(C)S(=O)(=O)c1ccc(F)cc1 | 6
N#Cc1cccc(OCCCN2CCC(C(O)(c3ccccc3)c3ccccc3)CC2)c1 | 15* | TbREL1 conf=7
C/C(CC(=O)Nc1ccccn1)=N\NC(=O)c1ccccc1O | 22* | TbREL1 conf=5
O=C(C[n+]1cc(-c2ccccc2)n2c1CCC2)c1cccs1 | 0
COC(=O)C1=C(C)N(Cc2cccc(C(F)(F)F)c2)C(=NCc2ccc3c(c2)OCO3)NC1c1ccccc1C(F)(F)F (stereo not given) | 13* | TbREL1 conf=20*
Cc1ccc(C(=O)C2CCN(CC(=O)N3CCCC3)CC2)cc1 | -1
COc1ccc(C(=O)NN)cc1COc1ccc(Br)cc1 | 6
CCOC(=O)c1ccc(NC(=O)CSc2nnc(-c3cc(-c4ccccc4)n[nH]3)n2N)cc1 | 8
COc1ccc(C(=O)N[C@@H]2CC[C@@]34CCCN3C(=O)CCC[C@H]4[C@H]2C)cc1 | -4
Cc1ccc(-c2cc(C(=O)NN=Cc3cccc(OCc4ccccc4)c3)[nH]n2)cc1C | 10
Cc1nc(N2CCCCC2C)c2nnn(Cc3ccccc3)c2n1 (stereo not given) | 0
COc1cccc(C(=O)N2CCn3c2nc2ccccc23)c1 | 12* | TbREL1 conf=7
CCCCN(C)C(=O)c1ccc(Nc2nc(C(N)Cc3ccc(C(F)(F)F)cc3)cs2)nc1 (stereo not given) | 17* | TbREL1 conf=13*
O=c1cc(CN2CCCc3ccccc32)nc2sccn12 | 3
SMILES | TbREL1 inh | others
CCOc1ccc(-n2c(SCC(=O)Nc3ccc(S(=O)(=O)Nc4cc(C)nc(C)n4)cc3)nnc2-c2ccc(OC)cc2)cc1 | -4
Cc1cc(=O)c(C(=O)O)nn1-c1ccccc1[N+](=O)[O-] | 1
c1ccc(-c2ccc(CNc3nc(-c4ccccn4)nnc3-c3ccccc3)cc2)cc1 | 4
O=C(NCc1ccco1)C1CCCN(S(=O)(=O)c2cccs2)C1 (stereo not given) | 0
CSc1ccc(C=NNC(=O)c2cc(-c3ccc(Cl)cc3)n[nH]2)cc1 | 1
O=C(CN1C(=O)NC(CCc2ccccc2)C1=O)Nc1ccccc1C(F)(F)F (stereo not given) | 1
CN1CCCN(C(=O)C2CCCN(C(=O)c3ccc4c(c3)NC(=O)CS4)C2)CC1 (stereo not given) | 1
O=C(CN1CCN(Cc2ccccc2)CC1)Nc1ccc(-n2cnnn2)cc1 | -1
c1ccc2cc(Cn3ccc4ccc(-c5ccc6cc[nH]c6c5)cc43)ccc2c1 | 3
Cc1ccccc1C1CCC2(CCC(=O)N2CC[C@@H](O)c2ccccc2)CC1 (stereo not given in full) | 3
CN(C)CCCNc1ncnc2sc(-c3ccccc3)cc12 | 14* | TbREL1 conf=4
CC(=O)c1cc(-c2cccc(CO)c2)c(=O)n2c1CCC2 | 11* | TbREL1 conf=0
COC(=O)c1ccc[n+](CC(=O)c2ccc(Br)cc2)c1 | 11* | TbREL1 conf=0
CCCC[C@H]1C2CC(OC(=O)Nc3cccc(Br)c3)C(C2)[C@H]2CCCCN21 (stereo not given in full) | 0
c1ccc2cc3[nH]c(CNc4nc(N5CCOCC5)nc5c4ncn5-c4ccsc4)nc3cc2c1 | 0
O=C(OCc1cn(Cc2ccc(F)cc2)nn1)N1CCOCC1 | 3
CCC(=O)N1CCc2cc(Br)c(S(=O)(=O)N3CCC(C(=O)NC(C)(C)C)CC3)cc21 | -1
Cn1c(=O)cc(OCCCC(=O)Nc2cc(-c3cn[nH]c3)ccn2)c2ccccc21 | 1
Cc1ccccc1N(C)C(=O)Cn1nnc(-c2ccccc2F)n1 | 1
COc1ccc(-c2cc(C(=O)N3CCCC3)no2)cc1 | 4
Cc1ccc2nc3sc(C(=O)N4CCN(C)CC4)cc3cc2c1 | -5
C=CCN=C1NC(c2cccc(F)c2)C(C(=O)OC)=C(C)N1Cc1cccc(C(F)(F)F)c1 (stereo not given) | 11* | TbREL1 conf=12*
CC(=O)c1cc(-c2ccc(Cl)c(Cl)c2)c(=O)n2c1CCC2 | 4
C#CCOCCOCCOCCNc1nc(N2CCN(C(=O)Cn3cc(CCCN=C(N)N)nn3)CC2)nc(N2CCN(C(=O)[C@H](Cc3ccc(O)cc3)n3cc(CCO)nn3)CC2)n1 | 0
Cc1ccc(C(C)C)c(OCCNS(C)(=O)=O)c1 | -2
SMILES | TbREL1 inh | others
CCc1ccccc1CNC(=O)C1CCC(CNS(=O)(=O)c2cccc3cccnc23)CC1 (stereo not given) | -1
CC(C)(C)c1ccc(-c2nnc(SCC(=O)Nc3cccc4ccccc34)n2Cc2ccco2)cc1 | 0
O=C(c1cc([N+](=O)[O-])cc([N+](=O)[O-])c1)N1CCN(Cc2ccc3c(c2)OCO3)CC1 | -2
O=C(C1CCN(CCCc2ccccc2)CC1)N1CCCCC1 | 12* | TbREL1 conf=2
COc1ccc(CSc2nnc(SCc3ccccc3)s2)cc1 | 1
O=C(/C=C/c1ccc(-c2ccccc2)cc1)NC1=NCCS1 | -2
O=C(COC(=O)C1CCC1)Nc1ccc(OC(F)F)cc1 | 2
CN(C)CCNc1ncnc2ccccc12 | 1
CCN1CCN(CCOCCOc2ccccc2)CC1 | 4
c1ccc(-c2cnc(SCCN3CCOCC3)n2CC2CCCO2)cc1 (stereo not given) | 15* | TbREL1 conf=-1
Cc1ccccc1NC(=O)c1cccc2c1-c1ccccc1C2=O | -3
O=S(=O)(c1cccs1)N1CCN(c2ccc(F)cc2)CC1 | 0
O=C(C1CCN(c2cncnc2)CC1)N1CCCC1 | -6
COc1cccc(C(=O)NCCS(=O)(=O)NC(C)CCc2ccccc2)c1 (stereo not given) | 14* | TbREL1 conf=11*
Nc1nc(Nc2cccc(Cl)c2)nc(NCCO)c1[N+](=O)[O-] | 6
Cc1ccc(-c2cc3nc(-c4ccco4)cc(N4CCN(Cc5ccoc5)CC4)n3n2)cc1 | 1
C#CCOCCOCCOCCNc1nc(N2CCOCC2)nc(N2CCN(C(=O)[C@H](CCCCN)n3cc(CCC(=O)O)nn3)CC2)n1 | 1
Cc1cc(NS(=O)(=O)c2ccc(NC(=O)CSc3nc4sc(C)c(C)c4c(=O)n3Cc3ccco3)cc2)nc(C)n1 | -1
CCN(CC)c1ccc(C=NNC(=O)Cc2cc(=O)[nH][nH]2)c(O)c1 | 0
CCCCC(=O)N1CCN(C(=O)c2ccc3c(c2)nc(C)n3C2CCCC2)CC1 | -1
CCN(CC)C(=O)CN1C(=O)C2CCCCN2C(=O)c2ccccc21 (stereo not given) | 5

Source: PubChem BioAssay
